# Screens from PubChem.
# PLK1 PBD block: qHTS for Inhibitors of PLK1-PDB (polo-like kinase 1 - polo-box domain): Primary Screen; Serine/threonine-protein kinase PLK1 (Homo sapiens), P53350; Plk1 PBD binding of FITC phosphopeptide, fluorescence polarization; Potency, µM, usual class: inhibitors; 360,000 tested, 2.8% active; AID 720504, 2013; further: series mostly up to about 57 µM; nearly all actives have a fitted effect of over 65% in size
# G9a inh: qHTS Assay for Inhibitors of Histone Lysine Methyltransferase G9a. Potency, µM (highest dose often 102 µM), usual class: inhibitors. G9a H3K9 monomethylation, AlphaScreen, 2 h. Histone-lysine N-methyltransferase EHMT2 (Homo sapiens), Q96KQ7. 350,000 tested, 8.8% active; further: nearly all actives have a fitted effect of over 75% in size
#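 AlphaScreen detection with an anti-monomethyl H3K9 antibody quantified product after a 2 h room-temperature reaction containing 500 nM biotinylated H3K9 peptide, 20 µM SAM and 20 nM enzyme, which had been preincubated 15 min with compound.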
# BAZ2B block: qHTS Assay for Inhibitors of BAZ2B. AID 504333, 2011. Potency, µM (titrated, usually from 114 µM), hits mostly inhibitors. Bromodomain adjacent to zinc finger domain protein 2B (Homo sapiens), Q9UIF8. AlphaScreen BAZ2B-H3K14Ac peptide displacement. 360,000 tested, 4.4% active; further: nearly all actives have a fitted effect of over 60% in size
#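 AlphaScreen luminescence quantifies BAZ2B engagement of H3K14Ac peptide; the protein and biotinylated peptide are both at 50 nM final, buffer PBS pH 7.4 with 0.01% Tween-20, all steps at room temperature.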
# PI5P4Ka inh: qHTS for Inhibitors of phosphatidylinositol 5-phosphate 4-kinase (PI5P4K); 330,000 tested, 1.2% active; PI5P4Kalpha enzyme, ADP-Glo luminescence, 60 min; stronger effect = lower value; AID 652105, 2013; Phosphatidylinositol 5-phosphate 4-kinase type-2 alpha (Homo sapiens), P48426; max response, %; active means max response of -50% or lower; inconclusive means between -30% and -50%; inactive means -30% or higher; further: value at the top dose of about 77 µM
# Target sequence (P48426 whole entry, looked up): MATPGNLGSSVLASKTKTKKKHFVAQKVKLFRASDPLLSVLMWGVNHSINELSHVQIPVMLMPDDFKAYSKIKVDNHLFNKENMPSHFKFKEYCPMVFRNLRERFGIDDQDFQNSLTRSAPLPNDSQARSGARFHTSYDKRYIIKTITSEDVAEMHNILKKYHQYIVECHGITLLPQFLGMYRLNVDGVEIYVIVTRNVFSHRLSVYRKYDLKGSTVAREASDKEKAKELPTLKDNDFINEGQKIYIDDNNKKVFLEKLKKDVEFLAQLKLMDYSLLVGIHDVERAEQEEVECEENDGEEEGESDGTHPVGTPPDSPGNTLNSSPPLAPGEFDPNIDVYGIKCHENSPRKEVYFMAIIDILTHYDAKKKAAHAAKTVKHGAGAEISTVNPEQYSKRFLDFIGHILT
#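 ADP-Glo luminescence end-point after a 60 min room-temperature kinase reaction. PI5P4Kalpha and substrate in HEPES pH 7.4 buffer with EGTA, 0.1% CHAPS and 5% DMSO; ATP at 5 microM final.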
# JMJD2A Tudor inh: qHTS Assay for Inhibitors of JMJD2A-Tudor Domain | Lysine-specific demethylase 4A (Homo sapiens), O75164 | AlphaScreen JMJD2A-Tudor / H3K4me3 peptide binding | Potency, µM (series often up to 114 µM), hits mostly inhibitors | 390,000 tested, 4.4% active; further: nearly all actives have a fitted effect of over 50% in size
# HP1b binding inh: HTS for Inhibitors of HP1-beta Chromodomain Interactions with Methylated Histone Tails. Potency, µM (series often up to 114 µM), actives largely listed as inhibitors. Chromobox protein homolog 1 (Homo sapiens), P83916. AID 540317, 2011. AlphaScreen HP1-beta / biotin-H3K9me3 peptide binding. 390,000 tested, 0.56% active; further: nearly all actives have a fitted effect of over 70% in size
# Target sequence (P83916 whole entry, looked up): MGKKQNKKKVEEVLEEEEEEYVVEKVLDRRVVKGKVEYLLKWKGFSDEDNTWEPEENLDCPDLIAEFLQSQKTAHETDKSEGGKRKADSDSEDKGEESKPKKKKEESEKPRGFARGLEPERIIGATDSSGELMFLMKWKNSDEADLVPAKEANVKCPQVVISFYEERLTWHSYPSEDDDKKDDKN
#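 HP1-beta protein (50 nM final) preincubated 30 min at room temperature with biotinylated H3(1-18)K9me3 peptide (50 nM) in PBS pH 7.4, 0.01% Tween-20, then compound added for 30 min. AlphaScreen streptavidin donor/nickel chelate acceptor beads (10 ug/mL final), 30 min dark, luminescence read.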
# Hits are given with their value; i = inactive; ? = inconclusive; nt = no result shown; [ ] = remark or other dose. In the library only some 12% were active in any assay of this set; here they are far more common. Unless noted, the call rests on the fitted dose curve; in most records, active means well fitted curve in the direction sought with a large enough effect; inconclusive means small, poorly fitted or top-dose-only effect, or another doubt; inactive means no such curve, though single readings can be large; an effect the other way counts as inactive or inconclusive.
SMILES,PLK1 PBD block,G9a inh,BAZ2B block,PI5P4Ka inh,JMJD2A Tudor inh,HP1b binding inh
Cc1cc(Cl)c(S(=O)(=O)NC2CCCCC2)cc1OCC(=O)Nc1nncs1,i,18µM,i,i,i,i
COc1ccc(Nc2cc(C(=O)NCCCN(C)C3CCCCC3)c3ccccc3n2)c(OC)c1,nt,?,nt,nt,20µM,?
C=CC(C)(C)c1c(O)c(CC=C(C)C)c(O)c2c(=O)c3ccc(O)c(O)c3oc12,i,nt,nt,i,50.1µM,i
O[C@@H]1COC(Nc2ccc(N=Nc3ccccc3)cc2)C[C@@H]1O (stereo partly drawn),i,45µM,?,i,?,?
O=C(NC(=S)N1CCN(c2ccc(O)cc2)CC1)c1cccs1,i,nt,?,i,i,i
CNc1ccccc1C(C)(C)c1cc(-c2ccco2)n[nH]1,i,35.5µM,i,nt,?,?
Cc1onc(-c2ccccc2)c1C(=O)NC(=S)NNC(=O)c1ccncc1,i,i,i,i,i,i
CCCCN(CCCNC(=O)c1c(C)oc2nc[nH]c(=O)c12)Cc1ccccc1,nt,i,i,nt,i,i
CC(=O)c1sc(NC(C)c2ccccc2)nc1C (stereo not drawn),i,i,i,i,i,i
C#CCOCCOCCOCCNc1nc(N2CCN(C(=O)CCCCCCCCCCNC(=O)[C@@H](CCSC)n3cc(CCO)nn3)CC2)nc(N2CCN(C(=O)CCCCCCCCCCNC(=O)[C@H](CO)n3cc(CCCCCN)nn3)CC2)n1,i,i[2.33 µM],?,?,79.4µM,?
Cc1ccc(N(Cc2cccs2)C(=O)c2ccc(Br)o2)cc1,nt,i,i,nt,i,i
O=C(O)C1(C(=O)O)CCC1,i,nt,i,i,i,i
CNCc1cc(C)n(-c2cc(S(=O)(=O)N3CCOCC3)ccc2N2CCCC2)c1C,i,nt,nt,i,nt,nt
Cc1cc(C)c(C#N)c(SCC(=O)Nc2cccc(S(=O)(=O)N3CCCC3)c2)n1,i,50µM,i,i,i,i
CCOC(=O)C1CCN(Cc2ccccn2)CC1,nt,1.8µM,50µM,nt,nt,nt
COC/C=C/C1=CC2=CC(=O)C(C)(OC(=O)c3cnc4ccccc4n3)C(=O)C2=CN1CC(C)C (stereo not drawn),i,nt,nt,i,?,i
CCOC(=O)C1=C(C)N(CCCCCC(=O)O)C(=O)NC1c1ccc(Br)cc1 (stereo not drawn),i,50µM,i,i,?,i
Cc1ccc(CSCC(=O)Nc2cc(S(=O)(=O)N3CCOCC3)ccc2OC(C)C)cc1,i,50µM,?,i,i,i
N#Cc1nc(COc2ccccc2F)oc1NCCc1ccccc1,i,?,?,i,?,i
CC#CCN1C(=O)N[C@@H](c2ccccc2)C(C(=O)OC)=C1C,21µM,nt,nt,i,?,i
COCCCNC(=O)CCc1c(C)c2cc3c(C)coc3cc2oc1=O,i,i,i,i,i,i
CC(=O)/C(=N\Nc1ccc(Cl)cc1)Sc1nnc(-c2ccccc2)n1-c1ccccc1,i,6.3µM,i,i,?,i
COc1ccc(CN2C[C@@H](CO)O[C@@H](n3cnc4c(NCCO)ncnc43)C2)cc1,i,nt,nt,i,nt,nt
Cc1ccc(/C=N/n2c(COc3ccccc3)n[nH]c2=S)s1,?,i[0.501 µM],?,i,56µM,i
COc1ccc(NC(=O)c2csnn2)cc1Cl,nt,?,i,nt,i,i
SMILES,PLK1 PBD block,G9a inh,BAZ2B block,PI5P4Ka inh,JMJD2A Tudor inh,HP1b binding inh
COc1ccc(N/N=C(\C#N)C(N)=O)cc1,i,8.9µM,i,i,i,i
CC1=Cc2ccccc2C(C#N)N1C(=O)c1ccccc1 (stereo not drawn),i,i,i,i,i,i
Brc1ccc2c(c1)OCCOCCOc1cc(Br)ccc1OCCOCCOCCO2,i,i,i,i,i,i
O=C(Nc1cccc2nsnc12)c1ccc(-c2ccc(Br)cc2)o1,i,39.8µM,i,i,i,i
COc1ccc(-c2cc(C(=O)OCC(=O)c3cccc(OC)c3)c3cccc(Cl)c3n2)cc1,nt,i,i,nt,i,i
Oc1cccc(/C=N/NC(=S)Nc2cccnc2)c1O,i,11µM,5.6µM,-66,20µM,i
Cc1ccc(CSc2nnc(-c3ccncc3)n2N)cc1,i,i[12.7 µM],i,i,i,i
COc1ccc2sc(-c3ccc(S(C)(=O)=O)cc3)c(C#CCO)c2c1,i,nt,nt,i,i,i
CCC(=O)N1CCc2cc(Br)cc(S(=O)(=O)CCC(=O)NCc3ccco3)c21,i,i,i,i,i,i
O=C(/C=C/c1ccco1)Nc1ccc(F)cc1,nt,i[12.7 µM],?,nt,?,?
Cc1cccc(NC(=O)CN2C(=O)c3cccnc3Oc3ccc(Cl)cc32)c1C,nt,i,i,nt,i,i
CN1CC=C2C(C#N)=C(N)C(C#N)(C#N)[C@H](c3ccoc3)[C@H]2C1,15µM,39.8µM,i,i,i,i
CCN1/C(=C/c2cccc[n+]2C)Sc2ccc(OC)cc21,i,50µM,i,i,18µM,i
CCc1cccc(C)c1NC(=O)CSc1nc2ccccc2nc1Cc1ccccc1,nt,i,i,nt,i,i
Cc1cc(/C=N/NC(=O)c2ccccc2F)c(C)n1-c1ccccc1,i,50µM,i,i,i,i
Cc1ccc(-c2nc(CCNC(=O)C(=O)Nc3ccc(C)c(C)c3)cs2)cc1,nt,i,i,nt,i,i
Cc1cc(O)c(/C=N/Nc2ccccc2)c(=O)o1,i,?,?,i,8.9µM,i
O=C1[C@@H]2C(Cc3ccc(O)cc3)NC3(C(=O)Nc4ccc(F)cc43)[C@@H]2C(=O)N1c1ccccc1 (stereo partly drawn),i,79µM,i,i,79µM,i
CCOc1ccc(C2c3c(oc4cc(C)c(C)cc4c3=O)C(=O)N2CCCN(C)C)cc1OC (stereo not drawn),i,50.1µM,i,i,i,i
COc1ccc(S(=O)(=O)Nc2nc3c(s2)C(=O)CC(C)(C)C3)cc1,i,i,i,i,i,i
CCOc1cccc(C=Nc2cc(C)cc(C)c2O)c1O,24µM,?,?,i,18µM,i
S=c1nc(C2CCCCC2)n(-c2ccccc2)[nH]1,i,3.55µM,i,i,15.8µM,i
O=C(NC(=S)NNC(=O)[C@H]1C[C@@H]1c1ccccc1)c1ccc(F)cc1,i,nt,i,i,i,i
O=Nc1ccc(O)c2ncccc12,i,?,22µM,i,28µM,i
